Results as given in the supplement of paper PMC10037445.
The full ranking holds about 2,900 compounds; the median of “NF-kB SEAP reporter activity, fold change vs agonist alone” is about 0.99, and the highest 2% start at about 2.6. What follows is part of a selection rich in the highest values, with near analogues and random picks from the rest.

Legend:
[1] = test system: RAW-Dual; test: NF-kB SEAP reporter activity, fold change vs agonist alone; cytotoxicity flag (confluency mask): not cytotoxic; higher = enhanced NF-kB activity
Method in brief: (§1)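 Library stock was pin-tooled at 50 nL into 384-well plates of RAW-Dual macrophages (50,000 cells/well, DMEM), followed 1 h later by a PRR agonist, and the cells were kept at 37 °C, 5% CO2. Supernatant collected after 20 hours was read for IRF by QuantiLuc luminescence and for NF-κB by QuantiBlue absorbance at 620 nm. Reporter activity is fold change over agonist-alone wells, and a well counted as cytotoxic when its IncuCyte confluency was below 70% of agonist controls in both mask sets.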

[2] = test system: RAW-Dual; test: NF-kB SEAP reporter activity, fold change vs agonist alone; higher = enhanced NF-kB activity; conditions: library stock concentration (final ~1000-fold dilution): 10 mM
Method in brief: as §1

[3] = test system: RAW-Dual; test: NF-kB SEAP reporter activity, fold change vs agonist alone; cytotoxicity flag (confluency mask): cytotoxic (confluency <70% of control); higher = enhanced NF-kB activity
Method in brief: as §1

[4] = agonist: ODN 1826 (TLR9) 0.5 ug/mL
[5] = agonist: Pam2CSK4 (TLR2/6) 0.1 ug/mL
[6] = agonist: Pam3CSK4 (TLR2/1) 0.1 ug/mL
[7] = cytotoxicity flag (confluency mask): not cytotoxic, agonist: Imiquimod (TLR7) […]
[8] = cytotoxicity flag (confluency mask): not cytotoxic, agonist: MPLA (TLR4) […]
[9] = cytotoxicity flag (confluency mask): cytotoxic (confluency <70% of control), agonist: Imiquimod (TLR7) […]
[10] = cytotoxicity flag (confluency mask): cytotoxic (confluency <70% of control), agonist: MPLA (TLR4) […]

`CCCCCCOC(=O)c1cc(O)c(=O)c2c(O)c(O)c(OC)cc2c1` (library stock concentration (final ~1000-fold dilution): 10 mM) was tested, and the “NF-kB SEAP reporter activity” value ([1]; agonist: LPS (TLR4) 0.1 ug/mL) was 0.614, the “NF-kB SEAP reporter activity” value [1, 4] was 0.459 and the “NF-kB SEAP reporter activity” value [1, 5] was 0.599. For the same compound, the “NF-kB SEAP reporter activity” value [1, 6] was 0.895.
In the case of `CCCCCCOC(=O)c1cc(O)c(=O)c2c(O)c(O)c(OC)cc2c1`, the “NF-kB SEAP reporter activity” value [2, 7] is reported as 1.2 and the “NF-kB SEAP reporter activity” value [2, 8] is reported as 0.857.
With `NC(=O)c1cccc2nc(-c3ccc(C4CCCN4)cc3F)[nH]c12` (stereo unspecified) the “NF-kB SEAP reporter activity” value [2, 7] was 1.14 and the “NF-kB SEAP reporter activity” value [2, 8] was 0.748.
In the case of `NC(=O)c1cccc2nc(-c3ccc(C4CCCN4)cc3F)[nH]c12` (stereo unspecified) (library stock concentration (final ~1000-fold dilution): 10 mM), the “NF-kB SEAP reporter activity” value ([1]; agonist: LPS (TLR4) 0.1 ug/mL) is reported as 0.553, the “NF-kB SEAP reporter activity” value [1, 4] is reported as 0.198 and the “NF-kB SEAP reporter activity” value [1, 5] is reported as 1.03. For the same compound, the “NF-kB SEAP reporter activity” value [1, 6] was 1.
In the case of `COC(=O)CC(O)(CCCC(C)(C)O)C(=O)OC1C(OC)=CC23CCCN2CCc2cc4c(cc2C13)OCO4` (stereo unspecified) (library stock concentration (final ~1000-fold dilution): 10 mM), the “NF-kB SEAP reporter activity” value ([3]; agonist: LPS (TLR4) 0.1 ug/mL) is reported as 0.397, the “NF-kB SEAP reporter activity” value [3, 4] is reported as 0.169 and the “NF-kB SEAP reporter activity” value [3, 5] is reported as 0.0771. For the same compound, the “NF-kB SEAP reporter activity” value [3, 6] was 0.133.
In the case of `COC(=O)CC(O)(CCCC(C)(C)O)C(=O)OC1C(OC)=CC23CCCN2CCc2cc4c(cc2C13)OCO4` (stereo unspecified), the “NF-kB SEAP reporter activity” value [2, 9] is reported as 0.141 and the “NF-kB SEAP reporter activity” value [2, 10] is reported as 0.255.
For `Cc1ccc(C(=O)N(CCCN)C(c2oc3cc(Cl)ccc3c(=O)c2Cc2ccccc2)C(C)C)cc1.Cl` (stereo unspecified) (library stock concentration (final ~1000-fold dilution): 10 mM), the “NF-kB SEAP reporter activity” value ([1]; agonist: LPS (TLR4) 0.1 ug/mL) was 0.189, the “NF-kB SEAP reporter activity” value [1, 4] was 0.953 and the “NF-kB SEAP reporter activity” value [1, 5] was 0.344. For the same compound, the “NF-kB SEAP reporter activity” value [1, 6] was 0.73.
`Cc1ccc(C(=O)N(CCCN)C(c2oc3cc(Cl)ccc3c(=O)c2Cc2ccccc2)C(C)C)cc1.Cl` (stereo unspecified) was tested, and the “NF-kB SEAP reporter activity” value [2, 7] was 0.905 and the “NF-kB SEAP reporter activity” value [2, 8] was 1.03.
`Oc1cc(CNC(=S)/C=C/c2cc(O)c(O)c(Br)c2)cc(O)c1O` was tested, and the “NF-kB SEAP reporter activity” value [2, 7] was 1.78 and the “NF-kB SEAP reporter activity” value [2, 8] was 2.29.
For `Oc1cc(CNC(=S)/C=C/c2cc(O)c(O)c(Br)c2)cc(O)c1O` (library stock concentration (final ~1000-fold dilution): 10 mM), the “NF-kB SEAP reporter activity” value ([1]; agonist: LPS (TLR4) 0.1 ug/mL) was 3.51, the “NF-kB SEAP reporter activity” value [1, 4] was 2.77 and the “NF-kB SEAP reporter activity” value [1, 5] was 1.67. For the same compound, the “NF-kB SEAP reporter activity” value [1, 6] was 0.821.
With `Cc1cc2c(F)c(Oc3ncnn4cc(OCC(C)OC(=O)C(C)N)c(C)c34)ccc2[nH]1` (stereo unspecified) the “NF-kB SEAP reporter activity” value [2, 9] was 1.98 and the “NF-kB SEAP reporter activity” value [2, 10] was 1.72.
With `Cc1cc2c(F)c(Oc3ncnn4cc(OCC(C)OC(=O)C(C)N)c(C)c34)ccc2[nH]1` (stereo unspecified) (library stock concentration (final ~1000-fold dilution): 10 mM) the “NF-kB SEAP reporter activity” value ([3]; agonist: LPS (TLR4) 0.1 ug/mL) was 1.52, the “NF-kB SEAP reporter activity” value [3, 4] was 0.94 and the “NF-kB SEAP reporter activity” value [3, 5] was 0.759. The “NF-kB SEAP reporter activity” value [3, 6] was 1.13.
